This is an account of results in PubChem BioAssay (NCATS).

Values without a mark were called inactive. Records with an inconclusive call do not appear. Active and inactive are the calls of the source. Unless noted, calls come from the whole dose curve; as a rule, active = well fitted curve in the direction sought with a large enough effect; inconclusive = small, poorly fitted or top-dose-only effect, or another doubt; inactive = no such curve, though single readings can be large; an effect the other way counts as inactive or inconclusive.

Assay [1] is described as follows: Viability counterscreen for antagonist of constitutive androstane receptor (CAR) against the NCATS DSHEA and TCM libraries (AID 1794837).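 Note: compound exposure lasted 24 h before viability reading; 0% is about no effect.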 The method in brief: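 HepG2-CYP2B6-hCAR cells (2,500/well) were allowed to attach for 5 h, then exposed to compounds with 48 uM CITCO for 24 h at 37C. Viability was read by CellTiter-Fluor fluorescence after 1 h.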
On the technique in general: A counterscreen serves to expose hits that act by an unwanted route or on another target.

Assay [2] in a line: Viability counterscreen for agonist of constitutive androstane receptor (CAR) against the NCATS DSHEA and TCM libraries (AID 1794838). Note: 0% is about no effect. The method in brief: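 HepG2-CYP2B6-hCAR cells (2,500/well) attached 5 h, then got compounds plus 0.75 uM PK11195 final. After 24 h at 37C, viability read by CellTiter-Fluor fluorescence (Ex/Em 405/540 nm).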
The target of assay [3] is Nuclear receptor subfamily 1 group I member 3 (Homo sapiens) (UniProt Q14994). Nature of the assay: Primary qHTS for agonist of constitutive androstane receptor (CAR) against the NCATS DSHEA and TCM libraries (AID 1794839). Note: potency is the fitted concentration of half-maximal effect. The method in brief: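 HepG2-CYP2B6-hCAR cells (2,500/well) were attached for 5 h, then treated for 24 h at 37 °C with compounds plus 0.75 µM PK11195. Luciferase luminescence (ONE-Glo) was read, with CellTiter-Fluor viability (Ex/Em 405/540 nm).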
Sequence of Nuclear receptor subfamily 1 group I member 3 (Homo sapiens) (Q14994 whole entry, looked up): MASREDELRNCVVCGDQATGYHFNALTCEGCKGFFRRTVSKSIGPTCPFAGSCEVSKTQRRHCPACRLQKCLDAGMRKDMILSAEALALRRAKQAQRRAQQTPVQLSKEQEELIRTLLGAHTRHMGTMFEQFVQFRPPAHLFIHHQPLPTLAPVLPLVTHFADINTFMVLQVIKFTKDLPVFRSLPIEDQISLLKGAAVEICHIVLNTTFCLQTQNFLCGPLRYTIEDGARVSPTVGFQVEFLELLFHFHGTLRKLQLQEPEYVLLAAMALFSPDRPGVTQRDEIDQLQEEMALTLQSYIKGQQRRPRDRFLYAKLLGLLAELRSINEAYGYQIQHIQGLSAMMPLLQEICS
In general terms: Quantitative high-throughput screening tests each substance at several concentrations.

Assay [4] in a line: HepG2 viability counterscreen (readout 2: ATP content) against the NCATS DSHEA and TCM libraries (AID 1794840).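 Note: HepG2 cells exposed to substances for about 24 h; 0% is about no effect.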 The method in brief:
(§1)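 HepG2 cells (1,000 cells/well) attached ~4 h, then treated ~24 h at 37C with substances. Protease activity read by GF-AFC (25 uM final, 30 min, Ex/Em 380/510 nm); ATP content then by CellTiter-Glo luminescence.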

Assay [5] is described as follows: HepG2 viability counterscreen (readout 1: protease activity) against the NCATS DSHEA and TCM libraries (AID 1794841).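 Note: cells exposed to compounds for about 24 h before the protease read; 0% is about no effect.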 The method, boiled down: as §1
Assay [6] has as its target Cytochrome P450 2D6 (Homo sapiens) (UniProt P10635). Nature of the assay: qHTS for inhibitors of CYP2D6 against the NCATS DSHEA and TCM libraries (AID 1919972). Note: % is set by controls: 0 for no effect and ±100 for the full control effect. The method, boiled down: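 Luminescent P450-Glo read-out of CYP2D6 turnover of a luciferin substrate after NADPH-driven reaction of 30-45 min at room temperature. Compounds were first preincubated 15 min with enzyme at titrated concentrations; quinidine was the intraplate control.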

In assay [7] the target is Cytochrome P450 2C9 (Homo sapiens) (UniProt P11712). Nature of the assay: qHTS for inhibitors of CYP2C9 against the NCATS DSHEA and TCM libraries (AID 1919973). Note: potency is the fitted concentration of half-maximal effect. The method in brief: (§2)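 Read-out is luminescence after P450-Glo detection (30 min, RT). Before that: 15 min compound–enzyme preincubation, then 30-45 min reaction with 1x NADPH regeneration solution, substrate concentration isoform-specific.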
Sequence of Cytochrome P450 2C9 (Homo sapiens) (P11712 whole entry, looked up, canonical isoform): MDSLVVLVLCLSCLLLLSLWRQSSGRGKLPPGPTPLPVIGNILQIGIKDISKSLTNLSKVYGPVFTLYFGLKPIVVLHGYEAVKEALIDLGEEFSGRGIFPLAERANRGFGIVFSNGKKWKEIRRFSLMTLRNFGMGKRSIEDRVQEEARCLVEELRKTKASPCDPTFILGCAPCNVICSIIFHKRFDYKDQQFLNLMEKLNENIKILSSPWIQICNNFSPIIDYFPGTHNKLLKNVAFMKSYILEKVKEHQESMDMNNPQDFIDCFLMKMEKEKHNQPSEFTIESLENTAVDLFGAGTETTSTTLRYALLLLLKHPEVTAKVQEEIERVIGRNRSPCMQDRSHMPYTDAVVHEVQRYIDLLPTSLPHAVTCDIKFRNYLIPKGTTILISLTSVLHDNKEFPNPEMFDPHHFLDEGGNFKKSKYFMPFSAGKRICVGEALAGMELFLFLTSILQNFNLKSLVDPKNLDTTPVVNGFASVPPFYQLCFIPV

Assay [8] can be described thus: KB-3-1 P-gp reporter qHTS against the NCATS DSHEA and TCM libraries (AID 1919975). Note: 0% is about no effect. The method, boiled down:
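Parental KB-3-1 human cervical adenocarcinoma cells (500 cells/well, DMEM + 10% FBS) were treated with substances for ~72 h at 37C; viability was read by CellTiter-Glo luminescence.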

Assay [9] addresses Cytochrome P450 1A2 (Homo sapiens) (UniProt P05177). Nature of the assay: qHTS for inhibitors of CYPIA2 against the NCATS DSHEA and TCM libraries (AID 1919976). Note: potency is the fitted concentration of half-maximal effect. The method in brief: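 CYP1A2 + luciferin substrate, 100 mM KPO4-type buffer; cmpd 15 min RT; 1x NADPH regen, 30-45 min RT dark; detection reagent 30 min RT; luminescence. Minus-enzyme wells as background; furafylline intraplate control.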

Assay [10] is described as follows: qHTS Counterscreen for compound interference against the NCATS DSHEA and TCM libraries (AID 1919978). Note: % of control where 0% means no effect. The settings on record: firefly luciferase detection reagent interference, luminescence. The method in brief: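 D-luciferin (1 uM final) or 100 mM potassium phosphate buffer alone was preincubated 15 min at RT with compounds (19.5 nM to 39.8 uM final). Luciferin detection reagent was then added and luminescence read after 30 min at RT.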

Assay [11] can be described thus: Dual reporter qHTS for agonist of Pregnane X Receptor (hPXR) against the NCATS DSHEA and TCM libraries: Fluorescence readout (AID 1920058). Note: 0% is about no effect. The method, boiled down:
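HepG2 hPXR-Luc, 2000 cells/well, 5 h attach; cpds ~24 h, 37 °C/5% CO2; CellTiter-Fluor 1 h; fluor. Ex/Em 405/540 nm = viability.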

The target in assay [12] is Nuclear receptor subfamily 1 group I member 2 (Homo sapiens) (UniProt O75469). Nature of the assay: Dual reporter qHTS for agonist of Pregnane X Receptor (hPXR) against the NCATS DSHEA and TCM libraries: Luminescence readout (AID 1920059). Note: 0% is about no effect. The method in brief:
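Luminescent PXR reporter read (ONE-Glo) after a CellTiter-Fluor viability read, following 24 h, 37C treatment of HepG2 cells stably carrying hPXR-Luc.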

Assay [13] shares this target. Nature of the assay: Dual reporter qHTS for antagonist of Pregnane X Receptor (hPXR) against the NCATS DSHEA and TCM libraries: Luminescence Readout (AID 1920060).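 Note: HepG2 cells carrying hPXR luciferase reporter stimulated with rifampicin at 2 µM; 0% is about no effect.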 The method, boiled down: (§3)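 In antagonist mode, 2 uM rifampicin was added to hPXR-Luc HepG2 cells alongside test substances, incubated 24 h at 37 C; luminescence gave reporter activity, and CellTiter-Fluor fluorescence (405/540 nm) gave viability.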

Assay [14] is described as follows: Dual reporter qHTS for antagonist of Pregnane X Receptor (hPXR) against the NCATS DSHEA and TCM libraries: Fluorescence Readout (AID 1920061). Note: 0% is about no effect. The method, boiled down:
as §3

In assay [15] the target is Cytochrome P450 3A4 (Homo sapiens) (UniProt P08684). Nature of the assay: qHTS for inhibitors of CYP3A4 against the NCATS DSHEA and TCM libraries (AID 1919971). Note: potency is the fitted concentration of half-maximal effect. The method in brief: as §2
Sequence of Cytochrome P450 3A4 (Homo sapiens) (P08684 whole entry, looked up): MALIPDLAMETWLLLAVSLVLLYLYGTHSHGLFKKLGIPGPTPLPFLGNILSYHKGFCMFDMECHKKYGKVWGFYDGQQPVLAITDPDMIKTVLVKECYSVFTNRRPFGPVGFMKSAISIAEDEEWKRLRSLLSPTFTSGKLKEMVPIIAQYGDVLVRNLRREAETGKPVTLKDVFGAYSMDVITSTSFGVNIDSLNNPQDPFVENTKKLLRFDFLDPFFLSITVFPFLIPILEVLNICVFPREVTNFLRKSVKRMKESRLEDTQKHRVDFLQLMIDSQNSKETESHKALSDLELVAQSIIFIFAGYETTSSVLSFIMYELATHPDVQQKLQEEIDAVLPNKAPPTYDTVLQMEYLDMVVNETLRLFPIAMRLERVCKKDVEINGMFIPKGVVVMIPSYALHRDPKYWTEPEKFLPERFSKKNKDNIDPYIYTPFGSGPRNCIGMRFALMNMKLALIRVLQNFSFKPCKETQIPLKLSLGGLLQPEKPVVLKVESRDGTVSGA
Assay [16] deals with Mitogen-activated protein kinase 10 (Mus musculus) (UniProt Q61831). Put plainly: JNK3 AlphaScreen Assay (AID 530; active = well fitted curve in either direction with a large enough effect, not every such curve was filed as active;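 note: kinase came from lysate of stimulated human HepG2 cells; signal reports phosphorylation of biotinylated GST-cJun 1-79 at Ser73 with 10 µM ATP; series mostly up to about 57 µM; % is set by controls: 0 for no effect and ±100 for the full control effect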). The method, boiled down:
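Compound titrations were preincubated 15 minutes at room temperature with substrate, antibody and pre-activated JNK3-containing HepG2 lysate. Reactions were started with 10 uM ATP and stopped with EDTA-containing bead buffer for AlphaScreen detection.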

Sequence of Cytochrome P450 2D6 (Homo sapiens) (P10635 whole entry, looked up): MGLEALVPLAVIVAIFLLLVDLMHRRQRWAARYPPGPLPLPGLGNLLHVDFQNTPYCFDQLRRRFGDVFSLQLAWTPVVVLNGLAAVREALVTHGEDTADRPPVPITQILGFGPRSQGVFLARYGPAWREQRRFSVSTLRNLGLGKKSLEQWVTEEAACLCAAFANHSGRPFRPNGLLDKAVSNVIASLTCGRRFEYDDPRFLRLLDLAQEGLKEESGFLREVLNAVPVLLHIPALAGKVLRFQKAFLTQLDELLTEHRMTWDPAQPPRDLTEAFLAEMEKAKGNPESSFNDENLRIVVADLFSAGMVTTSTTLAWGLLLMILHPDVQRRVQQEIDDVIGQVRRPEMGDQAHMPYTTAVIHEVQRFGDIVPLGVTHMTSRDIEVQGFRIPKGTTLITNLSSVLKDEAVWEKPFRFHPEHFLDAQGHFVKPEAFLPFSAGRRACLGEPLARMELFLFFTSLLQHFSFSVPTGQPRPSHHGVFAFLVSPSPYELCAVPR
Sequence of Cytochrome P450 1A2 (Homo sapiens) (P05177 whole entry, looked up): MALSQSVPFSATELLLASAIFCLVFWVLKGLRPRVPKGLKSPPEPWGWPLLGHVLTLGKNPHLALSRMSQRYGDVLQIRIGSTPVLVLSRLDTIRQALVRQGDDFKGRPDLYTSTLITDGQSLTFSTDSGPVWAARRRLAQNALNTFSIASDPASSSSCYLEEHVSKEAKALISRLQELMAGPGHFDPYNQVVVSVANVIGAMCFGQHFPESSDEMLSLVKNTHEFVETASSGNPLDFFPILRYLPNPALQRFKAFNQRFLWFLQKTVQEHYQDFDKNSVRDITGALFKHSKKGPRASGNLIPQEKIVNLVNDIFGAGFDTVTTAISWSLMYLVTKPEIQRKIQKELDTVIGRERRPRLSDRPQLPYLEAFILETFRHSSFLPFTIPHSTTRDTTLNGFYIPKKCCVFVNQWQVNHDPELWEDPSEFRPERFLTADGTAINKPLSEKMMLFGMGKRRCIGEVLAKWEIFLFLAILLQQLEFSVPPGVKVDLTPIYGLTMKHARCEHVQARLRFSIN
Sequence of Nuclear receptor subfamily 1 group I member 2 (Homo sapiens) (O75469 whole entry, looked up): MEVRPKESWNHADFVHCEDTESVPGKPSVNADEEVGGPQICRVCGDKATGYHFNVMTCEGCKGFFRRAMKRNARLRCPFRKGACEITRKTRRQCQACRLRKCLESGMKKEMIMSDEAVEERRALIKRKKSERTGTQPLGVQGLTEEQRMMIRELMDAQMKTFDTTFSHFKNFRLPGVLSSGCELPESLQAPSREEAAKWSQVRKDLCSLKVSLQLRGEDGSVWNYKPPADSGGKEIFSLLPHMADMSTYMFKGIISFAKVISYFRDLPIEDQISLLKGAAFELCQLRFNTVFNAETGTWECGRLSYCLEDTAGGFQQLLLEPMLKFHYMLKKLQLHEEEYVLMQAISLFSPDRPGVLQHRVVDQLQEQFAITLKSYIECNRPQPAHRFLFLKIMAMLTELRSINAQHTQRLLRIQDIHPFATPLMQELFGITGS

Regarding `CC1=CCC(O)(C(C)C)CC1` (stereo not drawn), the outcome in assay [1], in assay [2], in [4], in assay [5], in [8] and in [11] was inactive. The outcome in [13] and in assay [14] was inactive. Moreover, the Potency entry in [3], in [6], in assay [7], in assay [9] and in assay [12] was “inactive” each time. Moreover, the max response in assay [10] was 1.58%.
As to `O[C@@H]1[C@@H](O)[C@H](OC/C=C/c2ccccc2)O[C@H](CO[C@@H]2OC[C@H](O)[C@H](O)[C@H]2O)[C@H]1O`, the outcome in assay [1], in assay [2], in [4], in assay [5], in assay [8] and in [11] was inactive. Moreover, the compound was classed as inactive in [13] and in assay [14]. In addition, the Potency entry in [3], in assay [6], in assay [7], in assay [9] and in [12] was “inactive” in each case. Also, the max response in [10] is 4.06%.
For `C[C@@H]1O[C@@H](OC[C@H]2OC(Oc3c(-c4ccc(O)c(O)c4)oc4cc(O)cc(O)c4c3=O)[C@H](O)[C@@H](O)[C@@H]2O)[C@H](O)[C@H](O)[C@H]1O` (stereo partly drawn), the result in assay [1], in assay [2], in [4], in [5], in assay [11] and in assay [13] was inactive. Also, the Potency entry in assay [3], in assay [6], in [7], in assay [9] and in [12] was “inactive” throughout. Moreover, the max response in assay [10] is -2.59%.
With `CCCCCC(=O)CC`, the call in [1], in assay [2], in assay [4], in assay [5], in assay [8] and in [11] was inactive. Also, the compound was called inactive in [13] and in [14]. Also, the Potency result in assay [3], in assay [6], in assay [7], in assay [9] and in [12] was “inactive” each time. Moreover, the max response in assay [10] is -3.61%.
As to `C=C/C(C)=C/C/C=C(\C)CCC=C(C)C`, the call in assay [1], in [2], in assay [4], in assay [5], in assay [11] and in [13] was inactive. In addition, in assay [14], the call was inactive. Besides, the Potency result in assay [3], in assay [6] and in assay [9] was “inactive” throughout. The Potency in [15] was 28.2 µM (active); in [7] it was 35.5 µM (active). For the same compound, the max response in assay [10] is 2.78%.
In the case of `CC1(C)CC[C@]2(C(=O)O)CC[C@]3(C)C(=CCC4[C@@]5(C)CC[C@@H](O)C(C)(C)C5CC[C@]43C)C2C1` (stereo partly drawn), the outcome in assay [1], in assay [2], in [4], in assay [5], in assay [8] and in assay [11] was inactive. The compound was called inactive in [13] and in assay [14]. The Potency result in [3], in assay [6], in assay [7], in assay [9] and in [12] was “inactive” throughout. In addition, the max response in assay [10] was -3.58%.
For `O=C(/C=C/c1ccc(O)c(O)c1)O[C@@H]1CC(C(=O)O)=C[C@@H](O)[C@H]1O`, the outcome in assay [1], in [2], in assay [4], in assay [5], in assay [8] and in [11] was inactive. Also, the result in [13] and in assay [14] was inactive. Further, the Potency entry in [3], in assay [15], in [6], in [7], in assay [9] and in assay [12] was “inactive” throughout. In assay [10], the max response was 4.08%.
Regarding `COc1ccc(-c2coc3cc(O[C@@H]4O[C@H](CO)[C@@H](O)[C@H](O)[C@H]4O)ccc3c2=O)cc1`, the compound was called inactive in assay [1], in assay [2], in assay [4], in assay [5], in assay [11] and in assay [13]. Further, the outcome in assay [14] was inactive. For the same compound, in assay [3], the Potency is 11.2 µM (active). Besides, the Potency entry in assay [15], in assay [6], in assay [7], in assay [9] and in assay [12] was “inactive” throughout. Also, the max response in assay [10] was 3.05%.
As for `CC(=O)OC/C=C/c1ccccc1`, the compound was called inactive in assay [1], in assay [2], in [4], in [5], in assay [11] and in assay [13]. The compound was classed as inactive in [14]. Besides, the Potency entry in assay [3], in assay [6], in assay [7] and in assay [12] was “inactive” each time. Further, the Potency in assay [9] was 28.2 µM (active). In addition, the max response in assay [10] is 3.54%.
On to `CC12CC3(O)OC(O1)C1(COC(=O)c4ccc(O)cc4)C3CC21OC1OC(CO)C(O)C(O)C1O` (stereo not drawn), for which the result in assay [1], in assay [2], in [4], in assay [5], in assay [11] and in [13] was inactive. In addition, the outcome in assay [14] was inactive. The Potency entry in assay [3], in [15], in assay [6], in assay [7], in assay [9] and in assay [12] was “inactive” in each case. Further, the max response in assay [10] was 4.47%.
Turning to `COc1ccc(/C=C/c2cc(OC)cc(=O)o2)cc1`, the Potency result in assay [16], in assay [15], in assay [6] and in assay [7] was “inactive” in each case. Moreover, the result in assay [1], in assay [2], in assay [4], in [5], in assay [8] and in [11] was inactive. The result in assay [13] and in assay [14] was inactive. Further, the results for the Potency in assay [3] and in assay [9] were 14.1 µM (active) and 10 µM (active), respectively. Further, in [10], the max response was 0.752%.
In the case of `CN(CC(=O)O)C(=N)N`, the outcome in [1], in assay [2], in [4], in assay [5], in assay [8] and in assay [11] was inactive. Moreover, the call in assay [13] and in [14] was inactive. The Potency entry in assay [3], in [6], in [7], in [9] and in assay [12] was “inactive” in each case. Further, the max response in assay [10] was -1.47%.
For the compound `COc1cc(/C=C/c2ccccc2)oc(=O)c1`, the Potency result in assay [16], in assay [15], in [6] and in assay [7] was “inactive” throughout. Further, the compound was classed as inactive in assay [1], in assay [2], in assay [4], in [5], in assay [11] and in assay [13]. In addition, in assay [14], the result was inactive. The Potency in assay [3] was 12.6 µM (active); in [9], 7.08 µM (active). For the same compound, in assay [10], the max response is 2.93%.
As for `C=C1C[C@@]23CC[C@H]4[C@](C)(CCC[C@]4(C)C(=O)O[C@@H]4O[C@H](CO)[C@@H](O)[C@H](O)[C@H]4O)[C@@H]2CC[C@]1(O[C@H]1O[C@@H](CO)[C@H](O)[C@@H](O)[C@@H]1O)C3`, the result in assay [1], in assay [2], in assay [4], in assay [5], in [8] and in assay [11] was inactive. Moreover, the result in [13] and in [14] was inactive. Also, the Potency entry in assay [3], in assay [6], in assay [7] and in assay [12] was “inactive” throughout. Besides, in assay [10], the max response was 3.88%.
